The results in this text go back to PubChem BioAssay AID1851 (National Center for Advancing Translational Sciences (NCATS), 2009).

Where “and” joins values, the source holds several entries; their conditions need not be identical. Equal values may be shown once. The whole screen tested about 16,000 compounds, of which about 2,600 (16%) were called active. Not shown: some 20% with an inconclusive outcome. Only a sample is shown. Unmarked numbers belong to inactive results. Calls follow the shape of the dose curve; as a rule, active = well fitted curve in the direction sought with a large enough effect; inconclusive = small, poorly fitted or top-dose-only effect, or effect the other way; inactive = no such curve, though single readings can be large or run the other way.
% is scaled to controls: 0 for no effect and ±100 for the full control effect.

In this experiment the target is Cytochrome P450 2D6 (Homo sapiens) (UniProt P10635). The experiment is described as follows: Cytochrome panel assay with activity outcomes. The conditions noted are these: recombinant CYP, pro-luciferin dealkylation, luminescence, p450-cyp2d6; series mostly up to 57.1 µM.
Sequence of Cytochrome P450 2D6 (Homo sapiens) (P10635 whole entry, looked up): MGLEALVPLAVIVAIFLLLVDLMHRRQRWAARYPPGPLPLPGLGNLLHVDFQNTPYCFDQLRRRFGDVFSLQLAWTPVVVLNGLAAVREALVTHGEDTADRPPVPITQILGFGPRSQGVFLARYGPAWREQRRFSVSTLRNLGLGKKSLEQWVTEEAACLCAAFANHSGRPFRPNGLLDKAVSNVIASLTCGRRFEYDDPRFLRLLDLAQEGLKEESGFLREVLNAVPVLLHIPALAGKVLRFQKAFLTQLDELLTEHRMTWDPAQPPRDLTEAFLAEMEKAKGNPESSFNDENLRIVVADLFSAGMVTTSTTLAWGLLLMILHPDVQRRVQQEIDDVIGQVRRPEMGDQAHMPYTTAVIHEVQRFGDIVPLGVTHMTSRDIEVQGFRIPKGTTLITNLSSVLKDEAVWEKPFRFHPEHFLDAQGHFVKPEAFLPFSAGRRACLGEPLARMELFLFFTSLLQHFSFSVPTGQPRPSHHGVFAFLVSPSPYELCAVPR
`CCCCn1c(SC(C)C(N)=O)nc2cc(C(=O)OC)ccc2c1=O` (stereo unspecified): the AC50 (commonly the concentration giving half of the maximal activity seen) is “inactive”.
Still for that read-out and setting: under `O=C(Nc1ccc(F)cc1F)c1cccn1-c1ncc(C(F)(F)F)cc1Cl` stands “inactive”; under `COc1cc2c(cc1OC)C(C(=O)N1CCOCC1)C(c1cccs1)N(C)C2=O` (stereo unspecified), “inactive”; under `CC(C)Oc1ccc(C(=O)Nc2ccc(NC(=O)c3ccco3)c(Cl)c2)cc1`, “inactive”.
As for `CC(Sc1ccc2c(c1)OCCO2)C(=O)Nc1ncc(Cl)cc1Cl` (stereo unspecified), the AC50 is 12.6 µM (active).
Still for that read-out and setting: under `CCCCCOc1ccc(NC(=O)C(=O)NCCC2=CCCCC2)cc1` stands “inactive”.
The same measure, in the same setting: under `CC(N)=NCc1cccc(CN)c1` stands “inactive”.
For the compound `COc1cccc(-c2cncnc2NCc2ccc(OC)cc2OC)c1`, the AC50 is 7.94 µM (active).
In the case of `Cn1c(=O)c(CCc2ccccc2)nc2cncnc21`, the AC50 entry is “inactive”.
Consider `COc1ccc([C@H]2Sc3ccccc3N(CCN(C)C)C(=O)[C@H]2OC(C)=O)cc1`, for which the AC50 result is “inactive”.
Regarding `N[C@@H](Cc1c[nH]c2ccc([N+](=O)[O-])cc12)C(=O)O`, the activity, negative = inhibition is 4.93% [at 11.4 µM].
In the case of `O=C(Nc1cccc(-c2cnc3ccccc3n2)c1)c1ccc(Cl)cc1`, the AC50 entry is “inactive”.
In the case of `COCn1c2ccccc2c2nnc(C(C)=O)nc21`, the activity, negative = inhibition was -15.8% [at 11.4 µM] and -6.91% [at 11.4 µM].
`c1ccc2c(c1)oc1c(NCCCn3ccnc3)ncnc12`: the AC50 was 1.26 µM (active).
Still for that read-out and setting: under `Cc1c(C(=O)O)oc2ccc(S(=O)(=O)NCc3ccc4c(c3)OCO4)cc12` stands 15.8 µM (active); under `Nc1ccc(S(=O)(=O)Nc2ccccn2)cc1`, “inactive”; under `COc1ccc(C(=O)N2CC3(CC(c4cccc([N+](=O)[O-])c4)=NO3)C[C@H]2C(=O)NCC(N)=O)cc1` (stereo partly specified), “inactive”.
The same measure, in the same setting: the same measure for `CCNC(=S)NNC(=O)Cc1ccccc1`: “inactive”; for `CCNc1ncc2nc(-c3cc(F)cc(F)c3)c(=O)n(CCC#N)c2n1`: 0.0631 µM (active).
The same measure, in the same setting: the same measure for `Cc1cccc(NC2(C(F)(F)F)N=C(c3ccccc3)NC2=O)n1` (stereo unspecified): “inactive”.
As to `CNC(=S)Nc1ccc2nc(C)c(C)nc2c1`, the AC50 result was “inactive”.
On to `CN(Cc1ccco1)c1ccnc(-c2ccoc2)n1`, for which the AC50 result is “inactive”.
`COC(=O)C1(CC(C)C)C=C2C(=C(c3ccccc3)C(=O)C2C)CN1` (stereo unspecified): the AC50 result is “inactive”.
Consider `CCOC(=O)c1[nH]c2cc3c(cc2c1NC(=O)CN1CCc2ccccc2C1)OCO3`, for which the AC50 is 3.55 µM (active).
Still for that read-out and setting: the same measure for `COc1ccccc1CNc1nc(-c2cccc(C#N)c2)nc2ccccc12`: 10 µM (active); for `CCSc1nnc2n(N)c(=O)c3ccccc3n12`: “inactive”.
Take `CCOC(=O)N/N=C1/C[C@@H](O)[C@@H](O)[C@@H]2[C@@H]3C(=O)N([C@@H](C)c4ccccc4)C(=O)[C@H]3CC[C@H]12`: the activity, negative = inhibition is 18.4% [at 11.4 µM].
Turning to `CCCCCCCC/C=C\CCCCCCCC(=O)NCCc1ccc(O)c(O)c1`, the AC50 entry was “inactive”.
`CCOC(=O)C1CCCN(C(=O)C2CCN(S(=O)(=O)N3CCC4(CC3)OCCO4)CC2)C1` (stereo unspecified): the AC50 result is “inactive”.
Same read-out and setting: under `O=S(=O)(Nc1ccc(Cc2ccncc2)cc1)c1ccc(Cl)c(Cl)c1` stands 1 µM (active).
On to `O=C(COC(=O)COc1ccccc1)Nc1ccc(OC(F)(F)F)cc1`, for which the AC50 entry was “inactive”.
On the same count and under the same terms, the same measure for `COc1ccccc1C(c1nnnn1C(C)(C)C)N1CCCc2ccccc21` (stereo unspecified): “inactive”.
Turning to `O=C1C[C@@H](O)[C@@H](O)[C@H]2[C@@H]3C(=O)N(Cc4ccc5c(c4)OCO5)C(=O)[C@@H]3CC[C@H]12`, the activity, negative = inhibition is 14% [at 11.4 µM] and -16.6% [at 11.4 µM].
As to `O=C(CCCCC(=O)Nc1c(I)cc(I)c(C(=O)O)c1I)Nc1c(I)cc(I)c(C(=O)O)c1I`, the activity, negative = inhibition was -0.733% [at 25.6 µM].
As to `COc1ccc(OC)c2c(=S)c3ccccc3[nH]c12`, the AC50 result was “inactive”.
Take `CCOCCCN1C(=O)CN(C2CCCCCC2)C(=O)C1c1ccc(OC)cc1` (stereo unspecified): the AC50 entry was “inactive”.
Consider `N[C@@H]1CONC1=O`, for which the AC50 result was “inactive”.
For `COc1cc(/C=C(\C#N)C(=O)NCC2CCCO2)c([N+](=O)[O-])cc1OC` (stereo unspecified), the AC50 result is “inactive”.
As for `N[C@@H](CO)C(=O)NNCc1ccc(O)c(O)c1O`, the AC50 result is “inactive”.
For the compound `Cc1noc(C)c1-c1cncnc1NCCN1CCOCC1`, the AC50 result was “inactive”.
Same read-out and setting: the same measure for `O=C(CN(c1ccccc1)S(=O)(=O)c1ccccc1)NCCSCc1ccco1`: 15.8 µM (active).
Consider `Cc1ccccc1-c1cncnc1NCc1cccnc1`, for which the half-maximal activity concentration (AC50) is 15.8 µM (active).
On to `CC(C)COCC1CC2(CC(C)(c3csc(N)n3)OC2=O)C(=O)O1` (stereo unspecified), for which the AC50 result was “inactive”.
In the case of `COc1ccccc1CN1CC[C@@]2(CCCN(C(=O)c3c(C)noc3C)C2)C1`, the AC50 result is “inactive”.
As for `O=C1CC(c2ccc3c(c2)OCO3)CN1` (stereo unspecified), the AC50 entry was “inactive”.
On the same count and under the same terms, under `COC(=O)c1sc2ccccc2c1-n1cccc1C(=O)C(=O)Nc1ccc(Cl)cc1` stands “inactive”; under `Cc1cccc(N(CC(=O)NCCSCc2ccco2)S(=O)(=O)c2ccccc2)c1`, 10 µM (active); under `Cc1cnc(CNc2nc(-c3cccnc3)nc3ccccc23)cn1`, “inactive”.
Same read-out and setting: the same measure for `Cc1cc(C)cc(-n2c(O)c(C=NC3CCS(=O)(=O)C3)c3ccccc3c2=O)c1` (stereo unspecified): “inactive”; for `COc1ccc2c(c1)CCc1sc(NC(=O)c3ccc(C)cc3)nc1-2`: “inactive”.
In the case of `Cc1cc(C(=O)N/N=C/c2cccc([N+](=O)[O-])c2)c(C)o1`, the AC50 result is “inactive”.
For the compound `Nc1nc(N)c(N=Nc2ccc(C(=O)O)c(O)c2)c(N)n1`, the activity, negative = inhibition is -8.46% [at 11.4 µM].
Regarding `CC1(C)OCC([C@H](O)C2=CCCCC2=O)CO1`, the activity, negative = inhibition was 9.36% [at 11.4 µM].
As to `CNC(=O)/C=C1\NC(C)(C)Cc2c1ccc1ccccc21`, the AC50 is 14.1 µM (active).
On the same count and under the same terms, under `CCc1cccc(C)c1NC(=O)CSc1nc2ccc(N3C(=O)c4ccccc4C3=O)cc2s1` stands “inactive”; under `Cn1c(=O)oc2cc(S(=O)(=O)NCCC(=O)N3CC=C(c4ccccc4)CC3)ccc21`, “inactive”; under `COc1ccc(N2CCN(Cc3nc4c(c(=O)n(C)c(=O)n4C)n3CC(C)=O)CC2)cc1`, “inactive”.
On the same count and under the same terms, under `CS(=O)(=O)N1CCC2(CC1)CN(c1ccc(-c3ccccc3)cc1)C2` stands “inactive”.
As to `CCOC(=O)c1c(N2C(=O)Nc3cc(Cl)c(Cl)cc3N2O)sc2c1CCCCC2`, the AC50 result is “inactive”.
On the same count and under the same terms, the same measure for `O=C(NN=C1C2CC3CC(C2)CC1C3)c1ccncc1`: “inactive”; for `Cc1cccc(OCC(=O)N2CCC(N3CCCCCC3)CC2)c1`: 4.47 µM (active).
Consider `COCC(=O)N1CCC[C@@]2(CCN(Cc3ccccc3)C2)C1`, for which the AC50 was 6.31 µM (active).
Turning to `COC(=O)[C@@]1(Cc2ccc(F)cc2)[C@@H]2[C@@H](CC(=O)[C@H]2CC(=O)C(=O)N2CCCC2)CN1C(=O)c1ccccc1`, the AC50 result is “inactive”.
`COCCNC(=O)C1CCN(S(=O)(=O)N2CCC3(CC2)OCCO3)CC1`: the AC50 result was “inactive”.
The same measure, in the same setting: the same measure for `O=C(Nc1ccccc1)N1CCCC2(CCN(C(=O)c3ccco3)CC2)C1`: “inactive”; for `CCOC(=O)N1CCN(C(=O)c2cc(-c3ccc(F)cc3)[nH]c2C)CC1`: “inactive”; for `COc1ccc(-c2nnc(-c3ccc(OCC(C)C)cc3)o2)cc1`: “inactive”.
Take `Cc1oc(-c2cccc(Cl)c2)[n+]([O-])c1C`: the AC50 entry was “inactive”.
Same read-out and setting: the same measure for `N#Cc1cccc(-c2nccc(NCc3cccnc3)n2)c1`: “inactive”.
Turning to `COCC(=O)N1CCC2(CC1)CCN(c1ccccn1)CC2`, the AC50 result was “inactive”.
`C[C@@H](C(=O)NCCc1c[nH]c2ccccc12)[C@H]1C[C@]1(C)[C@H](NC(=O)OCc1ccccc1)c1ccccc1`: the AC50 was 2 µM (active).
As to `CC1=NCC[N@@+]1(CCc1ccccc1)Cc1ccccc1`, the AC50 was 0.0501 µM (active).
On the same count and under the same terms, under `C=CCn1c(SCC(=O)Nc2ncc(Cc3ccc(Br)cc3)s2)nnc1-c1ccncc1` stands “inactive”; under `CCCCN1CCC(COC(=O)c2cc(Cl)c(N)c3c2OCCO3)CC1`, 1.26 µM (active).
For the compound `CCC[C@@H]1C[C@@]1(CCC)C(NC(=O)c1ccccc1)c1cccc(Cl)c1` (stereo partly specified), the AC50 was 3.16 µM (active).
Still for that read-out and setting: the same measure for `Cc1ccc(C2NC(c3ccc(C)cc3)C(C)C(=NO)C2C)cc1` (stereo unspecified): 0.562 µM (active).
`O=c1c(-c2ccc(Cl)cc2)nc2cnc(N3CCOCC3)nc2n1C1CC1`: the AC50 result was “inactive”.
On to `N[C@@H](Cc1c[nH]c2ccccc12)C(=O)O`, for which the AC50 result is “inactive”.
Same read-out and setting: the same measure for `C=CC[C@H](N)C(=O)O`: “inactive”; for `O=c1c(-c2ccc(F)cc2)nc2cnc(N3CCNCC3)nc2n1C1CC1`: “inactive”.
Consider `COc1ccc(-n2c(=O)c(-c3cn(C)c4ccccc34)nc3cnc(OC)nc32)cc1`, for which the AC50 entry is “inactive”.
As for `CCC1CC(CSc2ncn[nH]2)OC1=O` (stereo unspecified), the AC50 entry is “inactive”.
In the case of `O=c1oc(-c2ccco2)nc2c1cnn2-c1ccccc1`, the AC50 entry is “inactive”.
As for `O=C(O)CCCc1ccc2ccccc2c1`, the activity, negative = inhibition is 0.631% [at 11.4 µM].
As to `COc1ccc(-c2cc(C(=O)Nc3cnn(Cc4ccccc4C)c3)no2)cc1OC`, the AC50 entry was “inactive”.
On to `CC(=O)NCCNc1ncnc2ccc(-c3c(C)noc3C)cc12`, for which the AC50 result is “inactive”.
Still for that read-out and setting: under `COc1cc(S(C)=O)ccc1-c1nc2ncccc2[nH]1` (stereo unspecified) stands “inactive”; under `Cc1nc(C(=O)Nc2ccc(Cl)cc2Cl)nn1-c1cc(OC(C)C)c(Cl)cc1Cl`, “inactive”.
The same measure, in the same setting: under `COc1cc(OC)c(NC(=S)Nc2cccc(C(C)=O)c2)cc1Cl` stands 15.8 µM (active); under `C=C[C@H](N)CCC(=O)O`, “inactive”.
The same measure, in the same setting: the same measure for `CN(C)S(=O)(=O)c1ccc(NC(=O)c2cc(F)c(F)cc2Cl)cc1`: “inactive”; for `N#CC1=C(N)OC2=C(CC/C2=C\c2ccccc2)C1c1ccccc1` (stereo unspecified): “inactive”.
Turning to `CCCCNC(=O)C(=O)NC(C)CCc1ccccc1` (stereo unspecified), the AC50 result is “inactive”.
The same measure, in the same setting: under `Cc1nc2ccc(S(=O)(=O)NC(CC(C)C)C(=O)O)cc2s1` (stereo unspecified) stands “inactive”; under `O=C(CC1C(=O)NCCN1C(=S)Nc1ccccc1)Nc1ccc2c(c1)OCCO2` (stereo unspecified), “inactive”.
As to `Nc1cccc(OCc2nc(N)nc(N)c2-c2ccc(Cl)cc2)c1`, the activity, negative = inhibition was -14.7% [at 11.4 µM].
Take `CC(C)=CCC/C(C)=C/CO/N=C1/C[C@@H](O)[C@@H](O)[C@@H]2[C@@H]3C(=O)N(Cc4ccc5c(c4)OCO5)C(=O)[C@H]3CC[C@H]12`: the activity, negative = inhibition was -10.1% [at 11.4 µM].
With `COc1ccc(-c2nnc3n2N=C(C)CS3)cc1`, the AC50 result was “inactive”.
Same read-out and setting: the same measure for `Cc1nn(C)c(Cl)c1S(=O)(=O)N[C@@H](c1ccccc1)[C@]1(C)C[C@H]1[C@@H](C)C(=O)Nc1ccc2ccccc2c1`: “inactive”; for `CC(C)N=C(Nc1ccc(Cl)cc1)c1cccnc1`: “inactive”; for `O=C(c1csnn1)N1CCC2(CC1)CN(c1ccccn1)C2`: 12.6 µM (active).
